Measurements taken from PubChem BioAssay (NCATS).
Inconclusive results are not listed. A number with no mark means an inactive call. Calls of active or inactive are those of the source. The call rests on the fitted dose curve; in most records, active means well fitted cell-killing curve with a large enough effect; inconclusive means small, poorly fitted or top-dose-only effect, or effect the other way; inactive means no such curve, though single readings can be large or run the other way. Non-standard residues stand in square brackets, D forms with d. Residues, ends and D or L forms follow the SMILES beside them. *: point of attachment. Nva = CCC[C@H](N)C(=O)O; Cbz = O=C(OCc1ccccc1)*

Experiment: Quantitative High-Throughput drug screen in 47 multiple myeloma cell lines against the NCATS MIPE library collection: MM1R_ATCC cell viability assay (AID 1918981); further: nearly all actives have a fitted effect of over 35% in size
Details: MM1R multiple myeloma cells, CellTiter-Glo viability, 48 h; series mostly up to 45.8 µM; viability (% of control): at the top concentration
From the text: PI: Beverly A. Mock Ph.D.
Laboratory of Cancer Biology and Genetics,
Center for Cancer Research, National Cancer Institute,
National Institute of Health, Bethesda, Maryland
Drug resistance and disease progression are common in multiple myeloma (MM) patients, underscoring the need for new therapeutic combinations. […] We hypothesized that effective combinations would reduce MYC expression and enhance p16 activity. […] These preclinical data identify potentially useful drug combinations for evaluation in drug-resistant MM and reveal potential mechanisms of combined drug sensitivity.
Described herein is the primary MIPE qHTS used to cherrypick compounds. Validated compounds were then further tested for potential synergistic activiy.
[1] Peat TJ, Gaikwad SM, Dubois W, Gyabaah-Kessie N, Zhang S, Gorjifard S, Phyo Z, Andres M, Hughitt VK, Simpson RM, Miller MA, Girvin AT, Taylor A, Williams D, D'Antonio N, Zhang Y, Rajagopalan A, Flietner E, Wilson K, Zhang X, Shinn P, Klumpp-Thomas C, McKnight C, Itkin Z, Chen L, Kazandijian D, Zhang J, Michalowski AM, Simmons JK, Keats J, Thomas CJ, Mock BA. Drug combinations identified by high-throughput screening promote cell cycle transition and upregulate Smad pathways in myeloma. Cancer Lett. 2023 Aug 1;568:216284. doi: 10.1016/j.canlet.2023.216284. Epub 2023 Jun 24. PMID: 37356470; PMCID: PMC10408729.
SEQUENCE No. (e.g., 1, 2, 3, etc.); […] (e.g., Cells, Incubation, Reagent, etc.); VALUE and DESCRIPTION.
1; Cells; 5 uL; white, solid bottom 1536-well Greiner assay plate.
2; Compounds; 23 nL; Kalypsis pin tool (Wako USA) equipped with a 1536-well pin head to transfer to the assay plates.
3; Incubation; 48 hours; 37C incubation.
4; Reagent;5uL; CellTiter Glo (Promega).
5; Detector; 425V; Luminescence; Viewlux PerkinElmer.
NOTES (numbers refer to Sequence numbers above)
1. The cell-based screening methods employed in this study were like those previously published. Briefly, the corresponding myeloma cell lines were screened in 1,536-well plates with 500 cells, 5-uL per well for inhibition of cell viability (assessed by measuring ATP levels with CellTiterGlo).
2. NCATS MIPE 4.0 library of approved and investigational drugs were added using the Kalypsis pin tool. Wells treated with DMSO only for 100% viability and media only for 0% viability were used as controls.
3. The assay plates were covered and incubated for 48 hours in a 37C, 5% CO2 incubator with controlled humidity.
4. After 48 hours, CellTilter-GloTM luminescent substrate mix (Promega) reagent was added to the assay plate and plates we incubated for 5 min at room temperature.
5. Signal was measured as median relative luminescence units on a ViewLux (PerkinElmer) multiplate reader.
[1] Heske CM, Davis MI, Baumgart JT, Wilson K, Gormally MV, Chen L, Zhang X, Ceribelli M, Duveau DY, Guha R, Ferrer M, Arnaldez FI, Ji J, Tran HL, Zhang Y, Mendoza A, Helman LJ, Thomas CJ. Matrix Screen Identifies Synergistic Combination of PARP Inhibitors and Nicotinamide Phosphoribosyltransferase (NAMPT) Inhibitors in Ewing Sarcoma. Clin Cancer Res. 2017 Dec 1;23(23):7301-7311. doi: 10.1158/1078-0432.CCR-17-1121. Epub 2017 Sep 12. PMID: 28899971; PMCID: PMC6636827.
Potency means the concentration at half of the fitted maximal effect.

**Q.** With `CC(=O)O[C@H]1C[C@@H]2CC[C@H]3[C@H]4C[C@H]([N+]5(C)CCCCC5)[C@@H](OC(C)=O)[C@@]4(C)CC[C@@H]3[C@@]2(C)C[C@H]1N1CCCCC1` as the molecule, how does the “viability (% of control)” value read?
**A.** The value was 120%.

**Q.** Which “viability (% of control)” value does the source give for `N#CC(=C(O)c1ccc(Cl)cc1Cl)c1nc2cc(Cl)ccc2c(=O)[nH]1` here?
**A.** The value was 104%.

**Q.** For `COc1ccc(C=Cc2cc(OC)c(OC)c(OC)c2)cc1NC(=O)[C@H](N)CO`, which Potency is on record?
**A.** Its Potency is 14.8 nM (active).

**Q.** For `Nc1ccc(C(=O)Nc2cccc(-c3nc(N4CCOCC4)c4oc5ncccc5c4n3)c2)cn1`, which Potency is on record?
**A.** The Potency was 13200 nM (active).

**Q.** Which “viability (% of control)” value does the source give for `CC(C)(O)CC[C@@H](O)[C@](C)(O)[C@H]1CC[C@@]2(O)C3=CC(=O)[C@@H]4C[C@@H](O)[C@@H](O)C[C@]4(C)[C@@H]3CC[C@]12C` here?
**A.** The value was 88.9%.

**Q.** Which “viability (% of control)” value does the source give for `OCC(O)C(O)C(O)CO` (stereo not given) here?
**A.** The value was 93.8%.

**Q.** For `NC(=NCCCCCCN=C(N)N=C(N)Nc1ccc(Cl)cc1)N=C(N)Nc1ccc(Cl)cc1`, which Potency is on record?
**A.** The Potency was 7430 nM (active).

**Q.** For `CN1C(C(=O)Nc2ccccn2)=C(O)c2sc(Cl)cc2S1(=O)=O`, which Potency is on record?
**A.** Its Potency is 18700 nM (active).

**Q.** Which “viability (% of control)” value does the source give for `CC[C@H](CC[C@@H](C)[C@H]1CC[C@H]2[C@@H]3CC=C4C[C@@H](O)CC[C@]4(C)[C@@H]3CC[C@]12C)C(C)C` here?
**A.** The value was 113%.

**Q.** With `CC(=O)OCC(=O)[C@@]1(O)CC[C@H]2[C@@H]3CCC4=CC(=O)CC[C@]4(C)[C@@H]3C(=O)C[C@@]21C` as the molecule, how does the “viability (% of control)” value read?
**A.** The value was 109%.

**Q.** Which “viability (% of control)” value does the source give for `CC(C)(O)[C@H]1CC[C@@](C)([C@H]2[C@@H](O)C[C@@]3(C)[C@@H]4C[C@H](O[C@@H]5O[C@H](CO)[C@@H](O)[C@H](O)[C@@H]5O)[C@H]5C(C)(C)[C@@H](O[C@@H]6OC[C@@H](O)[C@H](O)[C@@H]6O)CC[C@@]56C[C@@]46CC[C@]23C)O1` here?
**A.** Its value is 115%.

**Q.** Which “viability (% of control)” value does the source give for `C=C[C@@H]1CN2CCC1C[C@H]2[C@H](O)c1ccnc2ccc(OC)cc12` (stereo not given in full) here?
**A.** The value was 82.4%.

**Q.** For `C#CCC(Cc1cnc2nc(N)nc(N)c2n1)c1ccc(C(=O)N[C@@H](CCC(=O)O)C(=O)O)cc1` (stereo not given in full), which Potency is on record?
**A.** Its Potency is 11.8 nM (active).

**Q.** With `CCNC(=O)c1cc2c(-c3cc(OCCN4CCCC4)c(Cl)cc3Cl)nc(N)nc2s1` as the molecule, how does the Potency read?
**A.** The Potency was 2090 nM (active).

**Q.** For `COc1ccc(CCC(=O)c2c(O)cc(O[C@@H]3O[C@H](CO)[C@@H](O)[C@H](O)[C@@H]3O[C@@H]3O[C@@H](C)[C@H](O)[C@@H](O)[C@@H]3O)cc2O)cc1O`, which “viability (% of control)” value is on record?
**A.** The value was 105%.

**Q.** For `Cc1onc(-c2ccccc2)c1C(=O)N[C@@H]1C(=O)N2[C@@H](C(=O)O)C(C)(C)S[C@@H]12`, which “viability (% of control)” value is on record?
**A.** The value was 125%.

**Q.** With `CS[C@H]1SC[C@@H]2C(=O)N(C)[C@H](C(C)C)C(=O)OC[C@H](NC(=O)c3cnc4ccccc4n3)C(=O)N[C@H](C)C(=O)N(C)[C@@H]1C(=O)N(C)[C@H](C(C)C)C(=O)OC[C@H](NC(=O)c1cnc3ccccc3n1)C(=O)N[C@H](C)C(=O)N2C` as the molecule, how does the Potency read?
**A.** The Potency was 1.9 nM (active).

**Q.** With `CCC[C@@H](C=O)NC(=O)[C@H](CC(C)C)NC(=O)[C@H](CC(C)C)NC(=O)OCc1ccccc1` (Cbz-Leu-Leu-[Nva]-aldehyde) as the molecule, how does the Potency read?
**A.** Its Potency is 743 nM (active).

**Q.** With `COc1cccc2c1C(=O)c1c(O)c3c(c(O)c1C2=O)C[C@@](O)(C(=O)CO)C[C@@H]3O[C@H]1C[C@H](N)[C@@H](O)[C@H](C)O1` as the molecule, how does the Potency read?
**A.** The Potency was 118 nM (active).

**Q.** With `CN(CC(=O)N(Cc1ccc(C2CCCCC2)cc1)c1ccc(C(=O)O)c(O)c1)S(=O)(=O)c1c(F)c(F)c(F)c(F)c1F` as the molecule, how does the Potency read?
**A.** The Potency was 8330 nM (active).

**Q.** Which “viability (% of control)” value does the source give for `CON=C(C(=O)N[C@@H]1C(=O)N2C(C(=O)O)=C(Cn3ccc(=N)n3CCO)CS[C@H]12)c1csc(N)n1` here?
**A.** The value was 140%.

**Q.** Which Potency does the source give for `CO[C@@H]1[C@@H](O)[C@H](O)[C@@H](n2c3c(Cl)cccc3c3c4c(c5c6cccc(Cl)c6[nH]c5c32)C(=O)NC4=O)O[C@@H]1CO` here?
**A.** Its Potency is 526 nM (active).

**Q.** For `CCN(CC)Cc1ccc2cc(COC(=O)Nc3ccc(C(=O)NO)cc3)ccc2c1`, which Potency is on record?
**A.** Its Potency is 332 nM (active).

**Q.** For `CC(C)C[C@H](NC(=O)CNC(=O)c1cc(Cl)ccc1Cl)B1OC(=O)CC(CC(=O)O)(C(=O)O)O1` (stereo not given in full), which Potency is on record?
**A.** Its Potency is 29.6 nM (active).

**Q.** With `CNC(=O)Nc1ccc(-c2nc(N3CC4CCC(C3)O4)c3cnn(C4CCC5(CC4)OCCO5)c3n2)cc1` as the molecule, how does the Potency read?
**A.** Its Potency is 41.8 nM (active).

**Q.** For `C[C@H]1C[C@H]2[C@@H]3CCC4=CC(=O)C=C[C@]4(C)[C@@H]3C(=O)C[C@]2(C)[C@@]1(O)C(=O)CO`, which “viability (% of control)” value is on record?
**A.** Its value is 122%.

**Q.** With `CC(=O)NCC(=O)N1[C@H]2CC[C@H]1c1cc(Nc3ncc(C(F)(F)F)c(NC4CCC4)n3)ccc12` as the molecule, how does the Potency read?
**A.** The Potency was 2350 nM (active).

**Q.** With `CNC(=O)c1cccc(-c2ccc3c(N4CCOC[C@H]4C)nc(N4CCOC[C@H]4C)nc3n2)c1` as the molecule, how does the Potency read?
**A.** The Potency was 66.2 nM (active).

**Q.** With `Cn1cc(-c2ccc3ncc(Cc4ccc5ncccc5c4)n3n2)cn1` as the molecule, how does the “viability (% of control)” value read?
**A.** The value was 89.5%.

**Q.** Which “viability (% of control)” value does the source give for `CCCCC(=O)O[C@]1(C(=O)CO)[C@@H](C)C[C@H]2[C@@H]3CCC4=CC(=O)C=C[C@]4(C)[C@@]3(F)[C@@H](O)C[C@@]21C` here?
**A.** Its value is 111%.

**Q.** For `CC(O)(C#Cc1ccc2c(c1)N(c1nc(N)ncc1Cl)CC2)c1nccs1` (stereo not given), which Potency is on record?
**A.** Its Potency is 18700 nM (active).

**Q.** With `CN[C@H](CC(C)C)C(=O)N[C@H]1C(=O)N[C@@H](CC(N)=O)C(=O)N[C@@H]2C(=O)N[C@H]3C(=O)N[C@H](C(=O)N[C@H](C(=O)O)c4cc(O)cc(O)c4-c4cc3ccc4O)[C@H](O)c3ccc(c(Cl)c3)Oc3cc2cc(c3O[C@@H]2O[C@H](CO)[C@@H](O)[C@H](O)[C@@H]2O[C@H]2C[C@](C)(N)[C@H](O)[C@H](C)O2)Oc2ccc(cc2Cl)[C@H]1O` as the molecule, how does the “viability (% of control)” value read?
**A.** Its value is 121%.

**Q.** Which Potency does the source give for `CCCNC(=O)[C@H]1O[C@H]1C(=O)N[C@H](C(=O)N1CCC[C@@H]1C(=O)OC)C(C)CC` (stereo not given in full) here?
**A.** Its Potency is 2350 nM (active).

**Q.** Which Potency does the source give for `Nc1cccc2c1C(=O)N(C1CCC(=O)NC1=O)C2=O` (stereo not given) here?
**A.** The Potency was 2090 nM (active).

**Q.** Which Potency does the source give for `COc1cc([C@@H]2c3cc4c(cc3[C@@H](O[C@@H]3O[C@@H]5CO[C@@H](c6cccs6)O[C@@H]5[C@H](O)[C@@H]3O)[C@H]3COC(=O)[C@H]23)OCO4)cc(OC)c1O` here?
**A.** The Potency was 74.3 nM (active).

**Q.** With `CCOc1cc2ncc(C#N)c(Nc3ccc(OCc4ccccn4)c(Cl)c3)c2cc1NC(=O)C=CCN(C)C` as the molecule, how does the Potency read?
**A.** The Potency was 11800 nM (active).

**Q.** For `C[C@@H]1CC[C@@]2(OC1)OC1CC3C4CC=C5CC(O)CCC5(C)C4CCC3(C)C1[C@@H]2C` (stereo not given in full), which “viability (% of control)” value is on record?
**A.** The value was 124%.

**Q.** Which Potency does the source give for `C=CC(=O)N1CCc2ccc(-n3c(=O)ccc4cnc5ccc(-c6cnn(C)c6)cc5c43)cc21` here?
**A.** The Potency was 2350 nM (active).

**Q.** For `CNC(=O)c1ccc(Nc2cc(Nc3ccccc3S(=O)(=O)C(C)C)c3cc[nH]c3n2)nc1`, which Potency is on record?
**A.** Its Potency is 6620 nM (active).

**Q.** With `c1coc(CNc2ncnc3nc[nH]c23)c1` as the molecule, how does the “viability (% of control)” value read?
**A.** Its value is 115%.
